Results reported in the antibiotic and cytotoxicity screens of Wong et al. (2023).
The campaign covered roughly 39,000 compounds. About 1,500 (3.8%) were called active. Shown is part of a subset that was picked to be rich in actives.

Tested on: HSkMC (human skeletal muscle cells)
Experiment: cytotoxicity call (relative viability < 0.9)
Details: 10 µM

Structure (SMILES) | cytotoxicity call
O=C(NCCO)c1cc2ccccc2oc1=O | inactive
C[C@@H]1CN([C@H](C)CO)C(=O)Cc2cc(NC(=O)Nc3ccc4c(c3)OCO4)ccc2O[C@@H]1CN(C)S(C)(=O)=O | inactive
C[C@@H]1CCCCO[C@@H](CN(C)Cc2ccc(C(=O)Nc3ccccc3N)cc2)[C@@H](C)CN([C@H](C)CO)C(=O)c2cc(NC(=O)Nc3ccc(F)cc3)ccc2O1 | inactive
C[C@H]1CN([C@@H](C)CO)C(=O)c2cc(C3=CCCCC3)cnc2O[C@H]1CN(C)C(=O)CN1CCOCC1 | inactive
C[C@H](CO)N1C[C@H](C)[C@@H](CN(C)C(=O)c2ccncc2)OCCCC[C@H](C)Oc2ccc(NS(C)(=O)=O)cc2C1=O | inactive
O=C1N(Cc2ccccc2)Cc2ccccc2C[C@]12N=C(c1ccc(OCCCO)cc1)O[C@@H]2c1ccccc1 | inactive
COc1ccc(NC(=O)Nc2ccc3c(c2)CC(=O)N([C@H](C)CO)C[C@H](C)[C@@H](CN(C)Cc2ccc(-c4ccccc4)cc2)O3)cc1 | active
CC(C)NC(=O)N(C)C[C@H]1Oc2c(NS(=O)(=O)c3ccc(Cl)cc3)cccc2C(=O)N([C@@H](C)CO)C[C@@H]1C | inactive
O=S1(=O)C[C@H](O)[C@@H](N2CCN(CCO)CC2)C1 | inactive
C[C@H](CO)N1C[C@H](C)[C@@H](CN(C)S(=O)(=O)c2cccs2)Oc2c(NC(=O)c3cnccn3)cccc2C1=O | inactive
C[C@H]1CN([C@@H](C)CO)C(=O)Cc2cc(NC(=O)Cc3cn(C)c4ccccc34)ccc2O[C@H]1CN(C)Cc1ccc(C(=O)Nc2ccccc2N)cc1 | inactive
C[C@@H]1CC[C@@]2(OC1)O[C@H]1C[C@H]3[C@H]4C[C@@H](O)[C@H]5C[C@@H](O[C@@H]6O[C@H](CO)[C@H](O[C@@H]7O[C@H](CO)[C@@H](O)[C@H](O[C@@H]8OC[C@@H](O)[C@H](O)[C@H]8O)[C@H]7O[C@@H]7O[C@H](CO)[C@@H](O[C@@H]8O[C@H](CO)[C@@H](O)[C@H](O)[C@H]8O)[C@H](O)[C@H]7O)[C@H](O)[C@H]6O)[C@H](O)C[C@]5(C)[C@@H]4CC[C@]3(C)[C@H]1[C@@H]2C | active
CCS(=O)(=O)N(C)C[C@@H]1OCc2ccccc2-c2c(n(C)c3ccccc23)C(=O)N([C@@H](C)CO)C[C@@H]1C | inactive
CO[C@@H]1[C@@H](O[C@@H]2O[C@H](C)[C@@H](O[C@H]3C[C@@](C)(O)[C@@H](OC(=O)CC(C)C)[C@H](C)O3)[C@H](N(C)C)[C@H]2O)[C@@H](CC=O)C[C@@H](C)[C@@H](O)/C=C/C=C/CC(C)OC(=O)C[C@H]1OC(C)=O (stereo partly drawn) | active
CC(C)CC#Cc1ccc2c(c1)O[C@@H](CN(C)C(=O)c1cnccn1)[C@@H](C)CN([C@@H](C)CO)S2(=O)=O | inactive
CC(C)(C)[S@](=O)N1Cc2cc(C(=O)NCCc3ccncc3)nc(-c3cccc(-c4ccccc4)c3)c2[C@@H]1CCO | inactive
NC(=O)c1ccco1 | inactive
COc1ccc(C#Cc2ccc([C@H]3[C@H](CO)N4CCCCN(S(=O)(=O)c5cn(C)cn5)C[C@@H]34)cc2)cc1 | inactive
COc1ccc(C#Cc2cccc(-c3nc(C(=O)N4CCN(Cc5ccccc5)CC4)cc4c3[C@@H](CCO)N(S(=O)C(C)(C)C)C4)c2)cc1OC (stereo partly drawn) | inactive
C[C@H]1CN([C@@H](C)CO)C(=O)Cc2cc(NC(=O)CCCN(C)C)ccc2O[C@@H]1CN(C)C(=O)Nc1ccc2c(c1)OCO2 | inactive
C[C@H](CO)N1C[C@H](C)[C@H](CN(C)Cc2ccc(Cl)c(Cl)c2)Oc2c(NC(=O)Nc3ccc(C(F)(F)F)cc3)cccc2C1=O | inactive
COc1ccc(NC(=O)Nc2cccc3c2O[C@H](CN(C)Cc2ccc(Cl)c(Cl)c2)[C@@H](C)CN([C@@H](C)CO)C3=O)cc1 | active

Structure (SMILES) | cytotoxicity call
Cc1ccc(S(=O)(=O)Nc2ccc3c(c2)C(=O)N([C@H](C)CO)C[C@H](C)[C@@H](CN(C)Cc2ccncc2)OCCCC[C@H](C)O3)cc1 | inactive
OC[C@H]1CC[C@@H]2O[C@H](CCc3ccc(C#CCc4ccccc4)cc3)[C@@H](n3cc(-c4ccccc4)nn3)C[C@@H]2O1 | inactive
COc1ccc(C[C@@H](N)C(=O)N[C@@H]2[C@@H](O)[C@@H](n3cnc4c(N(C)C)ncnc43)O[C@@H]2CO)cc1 | active
CCCc1cc(=O)n2ncnc2[nH]1 | inactive
C[C@H]1CN([C@@H](C)CO)C(=O)c2cc(NC(=O)C3CCCCC3)ccc2O[C@H]1CN(C)Cc1ccc(-c2ccccc2)cc1 | inactive
COc1cccc2c1C(=O)c1c(O)c3c(c(O)c1C2=O)C[C@](O)(C(=O)CO)C[C@H]3O[C@H]1C[C@@H](N)[C@@H](O)[C@@H](C)O1 | active
COc1ccc(NC(=O)N2C[C@H](O)COC[C@H]3O[C@H](CC(=O)NC4Cc5ccccc5C4)CC[C@@H]32)cc1 | inactive
O=[N+]([O-])c1ccc(Oc2ccc(-c3ccccc3)cc2)cc1 | inactive
C[C@@H]1CCCCO[C@@H](CN(C)C(=O)Nc2cccc3ccccc23)[C@H](C)CN([C@@H](C)CO)C(=O)c2cc(NS(=O)(=O)c3cn(C)cn3)ccc2O1 | inactive
O=C(CCCCCCC(=O)Nc1ccc([C@H]2O[C@@H](CN3CCCCCCC3)C[C@H](c3ccccc3)O2)cc1)NO | inactive
C[C@@H]1CCCCO[C@H](CN(C)C(=O)Nc2cccc3ccccc23)[C@H](C)CN([C@@H](C)CO)C(=O)c2cc(NS(=O)(=O)c3cn(C)cn3)ccc2O1 | inactive
CC(C)[C@H]1C(=O)N[C@@H](CCCNC(=N)N)C(=O)NCC(=O)N[C@@H](CC(=O)O)C(=O)N[C@H](Cc2ccccc2)C(=O)N1C | inactive
CN1C(=O)c2cc(NC(=O)c3ccc(C(F)(F)F)cc3)ccc2OC[C@@H]2O[C@H](CC(=O)NC3Cc4ccccc4C3)CC[C@H]21 | inactive
O=C(O)c1ccc(O)c(O)c1O | inactive
O=C(C[C@H]1CC[C@H]2[C@@H](COC[C@H](O)CN2C(=O)Nc2cccc(F)c2)O1)NCCCN1CCOCC1 | inactive
C[C@H](CO)N1C[C@H](C)[C@H](CN(C)Cc2cccc(C(F)(F)F)c2)Oc2ncc(/C=C/c3ccccc3)cc2C1=O | active
Nc1ccc(S(N)(=O)=O)cn1 | inactive
C[C@@H]1CN([C@H](C)CO)C(=O)c2cc(NC(=O)Nc3ccc(C(F)(F)F)cc3)ccc2O[C@@H](C)CCCCO[C@@H]1CN(C)C(=O)Cc1ccccc1 | active
Cc1ccccc1-c1ccc2c(c1)O[C@H](CN(C)C(=O)Nc1ccc(C(F)(F)F)cc1)[C@H](C)CN([C@@H](C)CO)S2(=O)=O | inactive
C[C@@H]1CN([C@@H](C)CO)C(=O)Cc2cc(NC(=O)C3CCCCC3)ccc2O[C@@H]1CN(C)Cc1ccc(C(F)(F)F)cc1 | active
COCCOC(=O)N1C(=O)[C@@]2(c3cc(C#Cc4ccc(OC)cc4)ccc31)[C@H](c1ccccc1OCCO)N1[C@H](c3ccccc3)[C@H](c3ccccc3)OC(=O)[C@H]1[C@@H]2C(=O)N1CCN(c2ncccn2)CC1 | inactive
